# In the library only some 2.1% were active in any assay of this set; here they are far more common.
# TPT1 inhibitor = C. albicans TPT1 enzyme inhibition. recombinant caTPT1, FP RNA substrate dephosphorylation. inhibition, % at 5 µM. 300,000 tested, 0.81% active;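 active = inhibition above the mean of all tested compounds plus 3 SD, set per screening campaign, cut at about 24% in these data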;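 also: plate controls were DMSO alone for no effect and ferristatin control at 100 nM for full effect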
# Myeloid diff 2 = promotes myeloid progenitor differentiation; AID 624256; ER-HoxA9 myeloid progenitors, lysozyme-GFP differentiation, flow cytometry; calls only at 10 µM; 360,000 tested, 1% active;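 active = normalized GFP-positive differentiation at or above the plate's own cutoff, the solvent-only control mean plus 3 SD; inconclusive = no clear call, values can overlap the other calls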;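 also: cells exposed to compound for four days before flow analysis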
# Rpn11 inh = inhibitors of human proteasome Rpn11; inhibition, % at 20 µM; O00487; 360,000 tested, 0.59% active; human 26S proteasome, Ub4-pepOG fluorescence polarization; 20S core pre-blocked with epoxomicin; AID 588493;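 active = inhibition at 20 µM, scaled to each plate's controls, above about 33%, limit read from the data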
# Target sequence (O00487 whole entry, looked up): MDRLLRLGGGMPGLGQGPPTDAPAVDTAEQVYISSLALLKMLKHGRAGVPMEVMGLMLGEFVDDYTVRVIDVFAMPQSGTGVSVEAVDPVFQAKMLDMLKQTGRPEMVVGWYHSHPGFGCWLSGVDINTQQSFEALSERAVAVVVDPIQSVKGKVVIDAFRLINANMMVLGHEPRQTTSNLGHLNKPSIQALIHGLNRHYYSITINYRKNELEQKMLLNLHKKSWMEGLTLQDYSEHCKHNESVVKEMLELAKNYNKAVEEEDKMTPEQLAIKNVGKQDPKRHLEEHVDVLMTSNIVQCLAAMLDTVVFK
# HNF4A DNA FP = change in binding of human HNF4 alpha to DNA; P41235; HNF4a-FITC DNA binding, fluorescence polarization, 1 h; activity change, % at 10 µM; 360,000 tested, 0.3% active; in the data active = activity change above about 30%, passing the limit was not always enough
# caTPT1 confirm = confirmation of Candida albicans TPT1 inhibitors. AID 2149. recombinant caTPT1, fluorescence polarization, RNase T1 coupled. inhibition, % at 5 µM. 2,400 tested, 74% active. shares compounds with TPT1 inhibitor;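 active = inhibition above the primary screen limit, the mean inhibition of all tested compounds plus 3 SD, cut at about 25% in these data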
# RNase T1 counter = blocks Aspergillus oryzae RNase T1, a TPT1 counter-screen; shares compounds with TPT1 inhibitor; RNase T1 cleavage, fluorescence polarization, 1536-well; inhibition, % at 5 µM; 2,400 tested, 83% active; AID 2153;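 active = inhibition above the solvent-only control well mean plus 3 SD, limit set per screening run, cut at about 23% in these data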;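 also: plate controls were DMSO wells with enzyme for no effect and wells without RNase T1 for full effect; inhibitors block cleavage so intact labeled substrate keeps polarization high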
# Target sequence (P00651 whole entry, looked up): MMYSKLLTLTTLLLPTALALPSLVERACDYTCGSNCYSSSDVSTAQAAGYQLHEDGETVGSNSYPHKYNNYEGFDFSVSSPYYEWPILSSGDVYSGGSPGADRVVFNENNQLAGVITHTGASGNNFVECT
# Numbers without * were called inactive; i = inactive; ? = inconclusive; nt = no result shown; + = active, no number.
SMILES,TPT1 inhibitor,Myeloid diff 2,Rpn11 inh,HNF4A DNA FP,caTPT1 confirm,RNase T1 counter
COc1ccc(NC(=O)C(c2ccnc3ccccc23)n2c(=O)c(-c3ccco3)nc3ccccc32)cc1 (configuration not stated),nt,i,nt,10.7,nt,nt
CCc1ccccc1NC(=O)C1CCN(c2cnccn2)CC1,0.6,i,1.2,-1.1,nt,nt
Cc1cccc(C(=O)Nc2nnc(SCC(=O)Nc3ccc4c(c3)oc3ccccc34)s2)c1,1.0,i,-5.3,-0.8,nt,nt
COc1ccc(/C=C2\N=C(C)OC2=O)cc1OC(C)=O,nt,i,-11.9,4.2,nt,nt
COc1cccc(/C=C2/CN(C)CC3=C2OC(N)=C(C#N)C3c2cccc(OC)c2)c1 (configuration not stated),40.1*,i,33.6,10.0,25.1*,33.5*
O=C(/C=C/c1cccc(F)c1)Nc1cc(S(=O)(=O)N2CCOCC2)ccc1N1CCCC1,-0.8,i,-1.4,1.5,nt,nt
COc1ccc(NC(=O)C2CCCN2C(=O)Oc2ccccc2)cc1 (configuration not stated),47.3*,i,-1.4,-6.0,6.1,6.0
CNC(=O)[C@@H]1CCC(=O)N1,nt,i,0.7,0.5,nt,nt
Cc1ccccc1Cn1cc(NS(=O)(=O)c2cn(C)nc2C)cn1,3.8,i,-11.8,0.2,nt,nt
CC(=O)NC1=NC(=O)/C(=C/c2cn(C(C)=O)nc2-c2ccccc2)S1,31.2*,i,39.7,16.2,35.1*,46.9*
CCCC1=[N+](CC(=O)c2ccc(C)cc2)CCn2cccc21,62.0*,+,11.5,1.7,10.0,10.8
COC(=O)c1c(-c2ccc3ccccc3c2)csc1NC(=O)Cc1ccc(OC)c(OC)c1,38.8*,i,nt,34.9,63.4*,69.8*
Cc1ccc(S(=O)(=O)N2CC=C(c3c(C)n(C)c4ccccc34)CC2)cc1,2.9,i,0.7,3.1,nt,nt
CCOc1ccc(C(=O)COC(=O)Cn2[nH]c(=O)c3ccccc3c2=O)cc1,nt,i,-2.3,7.2,nt,nt
C=CCNC(=O)c1cc2c(=O)c3ccccc3oc2nc1C,48.4*,i,6.8,-0.6,10.8,15.6
CN1C/C(=C\c2ccc(N3CCOCC3)cc2)C(=O)/C(=C/c2ccc(N3CCOCC3)cc2)C1,62.8*,i,nt,5.7,89.3*,94.4*
CN=c1scc(-c2ccccc2F)n1/N=C/c1ccc[nH]1,50.4*,nt,28.1,15.4,27.4*,36.3*
CCN1CCN(c2cc(N3CCN(C(=O)c4ccco4)CC3)c3c4c(onc24)-c2ccccc2C3=O)CC1,40.0*,?,-18.3,0.2,43.0*,11.7
Cc1ccc(C2NC(=O)c3c(sc4c3CCN(C)C4)N2)s1 (configuration not stated),64.4*,i,nt,9.6,38.5*,47.4*
Cc1cccc(OCCn2ccnc2)c1,-1.2,i,-2.7,-2.7,nt,nt
O=C(COC(=O)C1(c2ccccc2F)CCCC1)N1CCNC1=O,nt,i,-7.1,-2.0,nt,nt
O=C1NC[C@@H](CCCCN2C[C@H](Cc3ccc(O)cc3)N(CCc3ccccc3)C(=O)C2=O)N(Cc2ccccc2)C1=O,nt,i,nt,-1.9,nt,nt
CC(=O)c1sc(N/N=C\c2ccccc2O)nc1C,135.8*,i,nt,34.7*,118.0*,114.8*
C=CCN1C(=O)CS/C1=C(\C#N)S(=O)(=O)c1ccc(C)cc1,74.2*,i,2.0,5.0,9.9,13.7
Cc1cc(/C=N/Nc2ccc([N+](=O)[O-])cn2)c(C)n1-c1ccccc1,30.8*,i,30.1,7.3,35.4*,47.4*
SMILES,TPT1 inhibitor,Myeloid diff 2,Rpn11 inh,HNF4A DNA FP,caTPT1 confirm,RNase T1 counter
CSCCC(c1nc2ccccc2[nH]1)n1c(/C=C/c2ccc(F)c(F)c2)nc2ccccc21 (configuration not stated),nt,i,nt,1.6,nt,nt
Cc1nn(-c2ncc(C(F)(F)F)cc2Cl)c(=O)n1-c1c(F)cccc1F,32.3*,i,-0.4,-1.0,2.6,2.4
COc1cc(C2C(C#N)=C(N)Oc3cc(N(C)C)ccc32)cc2c1OCO2 (configuration not stated),100.4*,?,nt,55.7,98.1*,98.8*
Cc1ccc(S(=O)(=O)N2C[C@@H](C)[C@]3(C2)[C@H](O)[C@H](OC(=O)Nc2c(C)noc2C)C[C@H]2C(=O)N(c4ccccc4)C(=O)[C@H]23)cc1,nt,i,1.9,2.6,nt,nt
CCOC(=O)/C(=C/C1=CC(=C/N(C)C)/C(=O)O1)C(C)=O,124.2*,i,nt,65.6*,140.2*,137.8*
CC[n+]1c(C)sc2c3ccsc3ccc21,5.8,i,12.3,1.4,nt,nt
CNc1ccc(Br)cc(C(=O)/C=C/c2cc(OC)ccc2OC)c1=O,65.7*,i,0.5,-3.9,63.4*,76.5*
CCCCc1nc2ccccc2c(N)c1CCC (tested in a mixture with another compound),40.1*,i,-16.3,-1.5,4.5,5.0
O=C(COc1ccccc1)NC1CCCN(Cc2ccccc2F)C1 (configuration not stated),1.4,i,0.8,-1.6,nt,nt
Cc1c(C(=O)Nc2ccc(F)cc2)cn2c(nc3ccccc32)c1C#N,4.5,i,10.1,4.6,nt,nt
CCOC(=O)/C=c1\s/c(=C\c2c(OCC)ccc3ccccc23)c(=O)n1CC(=O)NCC1CCCO1 (configuration not stated),24.7*,i,nt,15.2,18.7,32.2*
CC1CN=C(N(C(=O)Nc2ccccc2)C(C)C)S1 (configuration not stated),1.0,i,-2.9,2.1,nt,nt
Cc1ccc(-c2nnc(Nc3ccc4c(c3)OCO4)c3ccccc23)cc1S(=O)(=O)NC(C)C,52.5*,i,14.6,2.0,7.1,11.9
O=C1c2ccccc2S(=O)(=O)c2cc(C(=O)N3CCN(c4ccccc4)CC3)ccc21,-1.4,i,2.4,-1.9,nt,nt
Cc1ccc(S(=O)(=O)NCC(c2cccnc2)N2CCc3ccccc32)cc1 (configuration not stated),-1.2,i,-2.3,-2.5,nt,nt
CCOC(=O)c1c(NC(=S)Nc2ccccc2)sc2c1CCN(CCc1ccccc1)C2,119.7*,nt,nt,nt,114.5*,112.8*
O=C(NCc1cccs1)C1CCCN(S(=O)(=O)c2cccs2)C1 (configuration not stated),3.2,i,-0.9,1.9,nt,nt
CC(C)(C)NC(=O)COc1ccc(CNCc2cccnc2)cc1,-3.0,i,-8.4,2.6,nt,nt
Cc1c(NC(=O)c2ncn[nH]2)cccc1-c1nc2ccccc2s1,-1.5,i,3.2,-3.1,nt,nt
Cc1ccccc1NCc1nc2ccccc2n1C,-0.5,i,-0.8,-1.4,nt,nt
CN(C)c1ccc(/C=C2/SC(=O)N(CCN=C3NS(=O)(=O)c4ccccc43)C2=O)cc1,32.9*,i,-24.9,10.9,27.8*,38.0*
CCN1C/C(=C/c2ccc(N3CCOCC3)cc2)C(=O)/C(=C/c2ccc(N3CCOCC3)cc2)C1,98.7*,?,nt,0.7,97.4*,93.1*
O=C(Cn1cc(C(F)(F)F)ccc1=O)OCC(=O)c1ccc[nH]1,nt,i,1.8,3.9,nt,nt

# High-throughput results from PubChem BioAssay.
